Screening data from PubChem BioAssay.
Rows were chosen to be rich in hits. Some 12% of all compounds tested hit in one or more screens of this group.
G9a block: inhibitors of human histone lysine methyltransferase G9a. Q96KQ7. G9a H3K9 monomethylation, AlphaScreen, 2 h. Potency, µM (highest dose often 102 µM), actives largely listed as inhibitors. hit rate 8.8% among 350,000; further: nearly all actives have a fitted effect of over 75% in size
Target sequence (Q96KQ7 913-1193 limits assumed): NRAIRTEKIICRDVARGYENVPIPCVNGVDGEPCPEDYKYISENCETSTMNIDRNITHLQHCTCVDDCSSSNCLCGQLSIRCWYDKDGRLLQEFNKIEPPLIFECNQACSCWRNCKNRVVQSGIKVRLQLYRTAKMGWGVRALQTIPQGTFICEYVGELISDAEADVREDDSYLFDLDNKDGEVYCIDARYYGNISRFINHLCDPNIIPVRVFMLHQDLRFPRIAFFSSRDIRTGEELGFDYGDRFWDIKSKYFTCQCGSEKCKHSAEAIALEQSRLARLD
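Chemiluminescent proximity detection of H3K9 monomethylation, read after 10 min bead incubation in the dark. Reaction: 20 nM G9a, 500 nM biotin-H3K9 peptide, 20 uM SAM cofactor, 2 h, room temperature, following 15 min enzyme-compound preincubation.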
JMJD2A Tudor: inhibitors of human JMJD2A Tudor domain | hit rate 4.4% among 390,000 | Potency, µM (top dose mostly 114 µM), most hits filed as inhibitors | AlphaScreen JMJD2A-Tudor / H3K4me3 peptide binding | AID 504339 | O75164; further: nearly all actives have a fitted effect of over 50% in size
HP1b binding inh: inhibitors of HP1-beta chromodomain binding to methylated histone tails; AlphaScreen HP1-beta / biotin-H3K9me3 peptide binding; Potency, µM (highest dose often 114 µM), usual class: inhibitors; hit rate 0.56% among 390,000; further: nearly all actives have a fitted effect of over 70% in size
Target sequence (P83916 whole entry, looked up): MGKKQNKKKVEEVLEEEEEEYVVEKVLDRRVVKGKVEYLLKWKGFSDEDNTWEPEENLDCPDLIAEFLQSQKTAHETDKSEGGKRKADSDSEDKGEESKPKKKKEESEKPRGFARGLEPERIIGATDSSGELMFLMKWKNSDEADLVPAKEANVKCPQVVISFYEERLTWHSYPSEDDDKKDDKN
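AlphaScreen: HP1-beta (50 nM) preformed 30 min with biotin-H3(1-18)K9me3 peptide (50 nM) in PBS pH 7.4, 0.01% Tween-20. Compound added for 30 min at RT, then streptavidin donor/nickel chelate acceptor beads (10 ug/mL) for 30 min.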
Sfp inh: Sfp phosphopantetheinyl transferase inhibition; Q9F4F7; Biochemical Sfp PPTase activity, qHTS; Potency, µM, actives largely listed as inhibitors; hit rate 3.5% among 310,000; AID 1490;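 further: the enzyme is Sfp with the accession as filed and its product quenches rhodamine fluorescence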
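Fluorescence-quenching assay: 15 nM Sfp-PPTase preincubated 15 min at room temperature with compound, then 5 uM rhodamine-CoA and 12.5 uM BHQ-2-labelled YbbR peptide added. Fluorescence (ex 525/em 598 nm) read at start and after 30 min; difference gives rate.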
PLK1 PBD inh: inhibitors of human PLK1 polo-box domain binding. Plk1 PBD binding of FITC phosphopeptide, fluorescence polarization. P53350. Potency, µM, hits mostly inhibitors. hit rate 2.8% among 360,000; further: series mostly up to about 57 µM; nearly all actives have a fitted effect of over 65% in size
BAZ2B inh: blocks human BAZ2B | Q9UIF8 | AlphaScreen BAZ2B-H3K14Ac peptide displacement | Potency, µM (highest dose often 114 µM), most hits filed as inhibitors | hit rate 4.4% among 360,000 | AID 504333; further: nearly all actives have a fitted effect of over 60% in size
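Inhibition is scored as reduced AlphaScreen emission. The BAZ2B/b-H3(5-23)K14Ac complex (50 nM each) in PBS pH 7.4, 0.01% Tween-20 meets compound (up to 110 uM) for 30 min at RT before bead addition.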
Hits are given with their value; 0 = inactive; ? = inconclusive; - = no result shown; [ ] = another dose, or the depositor's remark. The call rests on the fitted dose curve; in most records, active means well fitted curve in the direction sought with a large enough effect; inconclusive means small, poorly fitted or top-dose-only effect, or another doubt; inactive means no such curve, though single readings can be large; an effect the other way counts as inactive or inconclusive.

SMILES	G9a block	JMJD2A Tudor	HP1b binding inh	Sfp inh	PLK1 PBD inh	BAZ2B inh
COc1ccc(-c2nc(N3CCN(S(=O)(=O)c4ccc(C)cc4)CC3)c3ccccc3n2)cc1	-	0	0	-	-	-
COc1cccc(OC)c1OCCOCCN1CCN(C)CC1	0[2.33 µM]	0	0	0	0	0
CN(C)c1ccc(C(=O)/C=C/c2ccc(Br)cc2)cc1	?	0	0	0	0	0
Cc1ccc(-c2ccc(CCC(=O)O)o2)cc1	?	?	0	45µM	?	0
CCN(Cc1ccncc1)Cc1nc(Cc2ccccc2Cl)no1	0	0	0	0	0	0
Cc1ccc(C(=O)N/C(=C\c2ccco2)C(=O)NCCc2c[nH]c3ccccc23)cc1	0	0	0	?	0	0
COc1ccc(/C=N\NS(=O)(=O)c2ccc(C)cc2)cc1COc1ccccc1[N+](=O)[O-]	0	0	0	0	0	0
Cc1ccc(S(=O)(=O)NCC(Nc2cccc(Cl)c2)c2ccccc2)cc1 (stereo not given)	?	0	0	-	-	0
O=C(Nc1ccc2c(c1)nc1n2CCN(Cc2ccccc2)C1)c1cccs1	?	0	0	0	0	?
COc1ccccc1NS(=O)(=O)c1ccc(O)cc1	0	0[11.4 µM]	?	0	3.4µM	0
N#Cc1c(NC(=O)c2cc(-n3cnnc3)ccc2Cl)sc2c1CCCC2	11µM	0	0	0	0	0
Cc1ccsc1/C=N/n1c(-c2cc(-c3ccccc3)n[nH]2)n[nH]c1=S	2.5µM	?	0	71µM	?	0
O=C(CC1C(=O)NCCN1Cc1c(F)cccc1Cl)NCCCOc1cccnc1 (stereo not given)	0	0	0	0	0	0
Cc1cc(C)cc(-n2c(C)cc(/C=N/NC(=O)CSc3ncccn3)c2C)c1	79µM	79µM	?	0	0	?
Cc1cccc(N2CCN(S(=O)(=O)c3ccc(-c4cnc(C5CC5)o4)cc3)CC2)c1C	0[12.7 µM]	0	0	-	-	?
CC(C)Nc1nnc(SCC(=O)Nc2ccc(F)cc2)s1	40µM	0	0	0	0	0
CCOC(=O)c1c(-c2ccccc2)csc1NC(=O)CSc1ccccc1	0	0	0	0	0	0
COC(=O)c1c(NC(=O)/C=C/C(=O)O)sc(C)c1-c1ccc(C)cc1	?	0	0	0	0	0
O=C(NCc1cccc(F)c1)C1CCC(=O)N(C2CC2)C1 (stereo not given)	0	0	0	0	0	0
COc1ccc(NC(=O)N2CC3(CCN(C(=O)c4ccncc4)CC3)C2)cc1	0[12.7 µM]	-	-	0	-	-
Cc1nc2ccccc2c(=O)n1/N=C/c1ccc(N(C)C)cc1	0	0	0	0	0	0
Clc1cccc(Nc2nc(N3CCOCC3)nc(N3CCOCC3)n2)c1	50µM	0	0	0	0	0
CC1(C)CC(=O)C2=C(C1)OC(N)=C(C#N)C21CCN(Cc2ccccc2)CC1	28µM	0	0	0	0	0
CCC(C)NC(=O)CN1C(=O)c2cccnc2Oc2ccc(C)cc21 (stereo not given)	0	50µM	0	-	-	0
Cc1occc1C(=O)N/N=C/C=C\c1ccccc1[N+](=O)[O-]	?	89.1µM	0	0	?	?
SMILES	G9a block	JMJD2A Tudor	HP1b binding inh	Sfp inh	PLK1 PBD inh	BAZ2B inh
Cc1ccc(C2=Nn3c(COc4ccc(Cl)cc4)nnc3SC2CC(=O)O)cc1 (stereo not given)	40µM	0	0	0	?	?
C=CCn1c(CCSCc2ccccc2)n[nH]c1=S	7.1µM	16µM	0	0	0	0
COc1cc2nc(/C=C/c3cc(OC)c(OC)c(OC)c3)sc2cc1SC	0	0	0	?	0	0
CCNc1nc(Cl)nc(-c2cn(-c3ccccc3)c3ccccc23)n1	70.8µM	0	0	?	0	0
COc1ccc(OC)c(S(=O)(=O)N2CCCC(C(=O)NCc3cccnc3)C2)c1 (stereo not given)	0	0	0	0	0	0
COc1ccc2c(c1)C(c1ccccc1C)CC(=O)O2 (stereo not given)	?	-	-	0	-	-
Cc1ccc(OCC(COCc2ccccc2)NC(C)C)cc1 (stereo not given)	-	1.4µM	?	-	0	-
O=C(CN1CCN(Cc2ccccc2Cl)C1=O)NCc1ccccc1Cl	0	0	0	-	-	0
N[C@H](C(=O)O)[C@H](Cc1ccccc1)C(=O)O	7.1µM	-	-	-	-	-
CCOc1ccc2[nH]cc(S(=O)(=O)c3ccc(Cl)cc3)c(=O)c2c1	70.8µM	0	0	0	0	?
Cc1ncsc1CCC(=O)N1CCCC(Nc2ccc(C(C)C)cc2)C1 (stereo not given)	50.1µM	0	0	0	0	0
O=C1OC(c2cccs2)=N/C1=C\c1ccc(-c2ccccc2Cl)o1	40µM	?	?	0	0	0
O=c1[nH]cnc2sc3c(c12)CCN(Cc1ccccc1)C3	?	0	0	0	0	0
COCCn1c(=O)c(-c2ccccc2)nc2cnc(OC)nc21	0[0.501 µM]	-	-	0	-	-
CCN(CC)C(=O)c1[nH]cnc1C(=O)N[C@H](C)c1ccccc1	0[0.501 µM]	89µM	0	-	0	0
O=C(CN(CC1CCCO1)C(=O)CCC(=O)Nc1ccccn1)NCC1CCCO1 (stereo not given)	?	0	0	0	0	0
Cc1ccc(CN2CCNC(=O)C2CC(=O)NCc2cc(C)n(C)n2)cc1 (stereo not given)	79µM	0	0	0	0	0
CC(=O)/C(=N\Nc1ccc(C)cc1)N1CCOCC1	28µM	0	0	0	0	0
Cc1cc2c(cc(C(=O)OC(C(=O)NCc3ccco3)C(C)C)n2C)o1 (stereo not given)	39.8µM	?	0	?	0	?
CC(N1CCOC1=O)S(=O)(=O)c1ccccc1 (stereo not given)	?	0	0	63µM	0	50µM
Cc1ccc(-c2nn(-c3ccc(F)cc3)c3c2cnc2cc(F)c(F)cc23)cc1	0	0	0	-	-	-
CCC(=O)N1CCc2cc(S(=O)(=O)NC(Cc3ccccc3)C(=O)NCc3ccc(F)cc3)ccc21 (stereo not given)	0	0	0	-	-	-
COc1ccc(/C=C2\SC(=O)N(CCC(=O)N3CCN(C)CC3)C2=O)cc1	0	0	0	0	0	0
Cc1ccc(S(=O)(=O)N2CCN(c3nc(-c4ccnnc4)nc4ccccc34)CC2)cc1	-	32µM	0	-	-	-
C=CCc1ccccc1OCC(O)CN1CCN(CCN2C(=O)c3cccc4cccc(c34)C2=O)CC1 (stereo not given)	39.8µM	?	?	5.62µM	0	?
CCCCCC(=O)Nc1cc(S(=O)(=O)O)cc2cc(S(=O)(=O)O)cc(O)c12	-	1.1µM	1.4µM	-	6µM	-
CC1(C)CC2(C)OC(=N)C1(C#N)C2(C#N)C#N (stereo not given)	56µM	0	0	0	0	0
Cc1ccc(C)c(N2CCN(c3c(CN4CCCC4)c(=O)oc4ccccc34)CC2)c1	0	0	0	-	-	0
